In the supplement of paper PMC10849652:
Of roughly 8,800 targets only a part is listed; those with a hit were picked by preference. About 0.5% of all pairs of compound and target were hits.

Key:
Assay in all cases: log2 fold change, soluble protein after heating vs DMSO (PISA); higher = thermal stabilisation; K562 lysate, 10 uM; active = over 0.2 and 3.5 SD of the protein, either way, in both replicates (recomputed)
[1] = compound: CCCS(=O)(=O)Nc1ccc(F)c(C(=O)c2c[nH]c3ncc(-c4ccc(Cl)cc4)cc23)c1F [vemurafenib]
Summary of the method: (§1)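 Quantification was by TMTpro 16plex LC-MS/MS with equalised channel sums, applied to the supernatant after 21,000xg for 90 min. Samples were crude K562 extract at 1 mg/mL protein in PBS pH 7.4 with 1 mM MgCl2, treated with 10 μM compound for 30 min, heated for 3 min across 48°C-58°C, pooled and brought to 0.5% NP-40 at 4°C. Values are log-two fold changes in thermal stability relative to solvent controls, from duplicates.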

[2] = compound: CCN(CCCOc1ccc2c(Nc3cc(CC(=O)Nc4cccc(F)c4)[nH]n3)ncnc2c1)CCOP(=O)(O)O [barasertib]
Summary of the method: as §1

[3] = compound: CC[C@@H]1C(=O)N(C)c2cnc(Nc3ccc(C(=O)NC4CCN(C)CC4)cc3OC)nc2N1C1CCCC1
Summary of the method: as §1

[4] = compound: CCn1c(C(=O)N(C2CC2)C2CC2)cc2c3c(ncn3C)c(Nc3cc(C)n(C)n3)nc21
Summary of the method: as §1

[5] = compound: CCn1cc(-c2ccnc3[nH]c(-c4cccc(CN(C)C)c4)cc23)c(-c2ccc(NC(=O)N(C)C)cc2)n1
Summary of the method: as §1

[6] = compound: CN1CCC(CNc2ccc3ncc(-c4cccc(OC(F)(F)F)c4)n3n2)CC1
Summary of the method: as §1

[7] = compound: CN1CCN(CCOc2cc(OC3CCOCC3)c3c(Nc4c(Cl)ccc5c4OCO5)ncnc3c2)CC1 [saracatinib]
Summary of the method: as §1

[8] = compound: CN1CCN(c2nc(C3=C(c4c[nH]c5ccccc45)C(=O)NC3=O)c3ccccc3n2)CC1 [sotrastaurin]
Summary of the method: as §1

[9] = compound: CN1CC[C@H](c2c(O)cc(O)c3c(=O)cc(-c4ccccc4Cl)oc23)[C@H](O)C1 [alvocidib]
Summary of the method: as §1

[10] = compound: CN1CCc2c(c3ccccc3n2Cc2ccc(C(=O)NO)cc2)C1 [Tubastatin A]
Summary of the method: as §1

[11] = compound: CNC(=O)c1ccc(Nc2ncc(C(F)(F)F)c(NCc3nccnc3N(C)S(C)(=O)=O)n2)cc1 [defactinib]
Summary of the method: as §1

[12] = compound: CNc1nc(-c2ccc3c(N)n[nH]c3c2)cc(N2C[C@@H](C(=O)NC3CCCCC3)CC[C@H]2C)n1
Summary of the method: as §1

[13] = compound: COC(=O)N[C@@H](C)CNc1nccc(-c2cn(C(C)C)nc2-c2cc(Cl)cc(NS(C)(=O)=O)c2F)n1 [encorafenib]
Summary of the method: as §1

[14] = compound: COC(=O)[C@H](CCSC)NC(=O)C1=C(C=C(C=C1)NC[C@H](CS)N)C2=CC=CC=C2
Summary of the method: as §1

[15] = compound: COc1cc(Nc2ncc3c(n2)-c2ccc(Cl)cc2C(c2c(F)cccc2OC)=NC3)ccc1C(=O)O [alisertib]
Summary of the method: as §1

[16] = compound: COc1cc2ncnc(Nc3ccc(F)c(Cl)c3)c2cc1OCCCN1CCOCC1 [gefitinib]
Summary of the method: as §1

[17] = compound: CNC(=O)C1=CC=CC=C1NC2=NC(=NC=C2Cl)NC3=C(C=C(C=C3)N4CCOCC4)OC
Summary of the method: as §1

[18] = compound: CCCS(=O)(=O)Nc1ccc(F)c(C(=O)c2c[nH]c3ncc(Cl)cc23)c1F
Summary of the method: as §1

[19] = compound: CC[C@@H]1C(=O)N(C)c2cnc(Nc3ccc(C(=O)N[C@H]4CC[C@H](N5CCN(CC6CC6)CC5)CC4)cc3OC)nc2N1C(C)C [volasertib]
Summary of the method: as §1

[20] = compound: COc1cc2nc(-c3cc(F)ccc3O)nc(N[C@@H]3CNC[C@H]3C(C)(C)O)c2cc1OC
Summary of the method: as §1

Measured: log2 fold change

RAD17 (UniProt O75943)
inactive: [1] -0.091 | [2] 0.131 | [3] 0.017 | [4] 0.07 | [5] -0.214 | [6] -0.027 | [7] 0.042 | [8] -0.004 | [9] -0.24 | [10] -0.041 | [11] 0.111 | [12] 0.154 | [13] 0.094 | [14] 0.026 | [15] 0.029 | [16] 0.022

SEC16A isoform 2 (UniProt O15027)
inactive: [4] -0.204 | [10] 0.023

RFWD3 (UniProt Q6PCD5)
inactive: [1] -0.073 | [2] 0.004 | [3] -0.011 | [4] -0.062 | [5] -0.087 | [6] -0.055 | [7] -0.036 | [8] -0.017 | [9] -0.057 | [10] 0.065 | [17] 0.051 | [11] 0.082 | [12] -0.057 | [13] 0.1 | [14] -0.052 | [15] 0.114 | [16] -0.057

RBM4 isoform 3 (UniProt Q9BWF3)
inactive: [8] 0.074

SCNM1 (UniProt Q9BWG6)
active: [19] 0.372
inactive: [18] 0.012 | [3] 0.122 | [4] 0.099 | [5] -0.033 | [6] -0.005 | [7] -0.092 | [8] -0.023 | [9] -0.005 | [10] 0.035 | [17] 0.117 | [12] 0.127 | [13] 0.115 | [14] -0.311 | [15] 0.035 | [20] 0.15 | [16] 0.114

RNF24 isoform 2 (UniProt Q9Y225)
Chain of UniProt Q9Y225 (Q9Y225 whole entry, looked up): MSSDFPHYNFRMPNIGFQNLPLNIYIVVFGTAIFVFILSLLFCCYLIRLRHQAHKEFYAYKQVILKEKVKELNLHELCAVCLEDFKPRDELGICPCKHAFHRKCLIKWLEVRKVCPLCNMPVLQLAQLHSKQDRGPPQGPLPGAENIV
inactive: [2] 0.122 | [5] 0.033 | [6] -0.084 | [8] 0.025 | [9] 0.079 | [17] 0.003 | [15] -0.113 | [16] -0.108

ROBO2 isoform 3 (UniProt Q9HCK4)
active: [4] 0.523
inactive: [18] 0.071 | [19] 0.045 | [8] -0.001 | [10] -0.009 | [17] 0.03 | [20] 0.009

SATB2 (UniProt Q9UPW6)
inactive: [1] 0.002 | [18] 0 | [3] 0.023 | [19] 0.007 | [4] 0.009 | [5] 0.074 | [6] 0.016 | [7] -0.026 | [8] 0.032 | [9] 0.047 | [10] -0.096 | [17] -0.019 | [11] -0.022 | [12] -0.031 | [13] 0.053 | [14] -0.022 | [15] 0.024 | [20] -0.008 | [16] 0.01

RNF170 (UniProt Q96K19)
Chain of UniProt Q96K19 (Q96K19 whole entry, looked up): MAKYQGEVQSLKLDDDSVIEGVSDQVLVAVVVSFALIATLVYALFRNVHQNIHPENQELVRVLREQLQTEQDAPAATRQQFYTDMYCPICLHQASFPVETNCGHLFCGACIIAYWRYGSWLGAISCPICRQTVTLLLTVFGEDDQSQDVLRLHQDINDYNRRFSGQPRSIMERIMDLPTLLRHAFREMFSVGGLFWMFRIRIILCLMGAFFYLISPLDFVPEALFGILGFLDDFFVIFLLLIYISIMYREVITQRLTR
inactive: [1] -0.08 | [18] 0.02 | [2] 0.189 | [19] -0.131 | [5] -0.015 | [6] 0.09 | [7] -0.201 | [9] 0.371 | [17] -0.137 | [11] 0.027 | [12] -0.067 | [15] 0.055 | [20] 0.07 | [16] 0.037

RDH11 (UniProt Q8TC12)
Chain of UniProt Q8TC12 (Q8TC12 whole entry, looked up): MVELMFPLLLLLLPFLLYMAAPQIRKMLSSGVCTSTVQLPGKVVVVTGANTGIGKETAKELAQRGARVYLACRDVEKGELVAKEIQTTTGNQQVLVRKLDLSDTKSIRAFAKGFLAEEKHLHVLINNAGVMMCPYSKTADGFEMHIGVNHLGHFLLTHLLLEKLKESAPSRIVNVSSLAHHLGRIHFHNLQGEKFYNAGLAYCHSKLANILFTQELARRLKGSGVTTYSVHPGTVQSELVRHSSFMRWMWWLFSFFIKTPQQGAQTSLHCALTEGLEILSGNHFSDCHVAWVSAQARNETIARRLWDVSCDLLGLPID
inactive: [1] 0.055 | [18] 0.088 | [3] -0.115 | [19] -0.13 | [4] 0.069 | [5] -0.213 | [6] 0.082 | [7] 0.021 | [8] 0.022 | [9] -0.071 | [10] 0.031 | [17] 0.011 | [11] 0 | [12] 0.1 | [13] 0.092 | [14] 0.149 | [15] -0.009 | [20] 0.082 | [16] -0.019

RHOU (UniProt Q7L0Q8)
inactive: [1] -0.04 | [18] -0.059 | [3] -0.122 | [19] 0.008 | [4] -0.006 | [5] 0.173 | [6] 0.015 | [7] -0.027 | [8] 0.036 | [9] 0.007 | [10] 0.005 | [17] -0.036 | [11] -0.073 | [12] -0.17 | [13] -0.088 | [14] 0.164 | [15] -0.014 | [20] 0.024 | [16] -0.017

RBM45 (UniProt Q8IUH3)
Chain of UniProt Q8IUH3 (Q8IUH3 whole entry, looked up): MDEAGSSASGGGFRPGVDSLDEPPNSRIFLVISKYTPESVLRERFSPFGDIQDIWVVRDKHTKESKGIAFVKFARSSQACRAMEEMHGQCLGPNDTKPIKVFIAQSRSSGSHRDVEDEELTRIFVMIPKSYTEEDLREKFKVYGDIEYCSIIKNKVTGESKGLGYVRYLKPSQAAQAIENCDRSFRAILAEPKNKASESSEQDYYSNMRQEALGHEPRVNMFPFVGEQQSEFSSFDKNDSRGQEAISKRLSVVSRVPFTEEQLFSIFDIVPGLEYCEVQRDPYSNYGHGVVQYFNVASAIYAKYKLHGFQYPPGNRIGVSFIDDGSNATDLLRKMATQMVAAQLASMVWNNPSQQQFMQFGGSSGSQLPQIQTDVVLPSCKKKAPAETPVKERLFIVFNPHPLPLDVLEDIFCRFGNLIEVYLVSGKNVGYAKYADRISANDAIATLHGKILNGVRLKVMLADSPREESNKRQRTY
inactive: [18] 0.12 | [19] -0.207 | [5] 0.128 | [6] -0.015 | [8] 0.077 | [9] 0.013 | [15] -0.136 | [20] 0.055 | [16] -0.03

RPS6KA5 (UniProt O75582)
Chain of UniProt O75582 (O75582 whole entry, looked up): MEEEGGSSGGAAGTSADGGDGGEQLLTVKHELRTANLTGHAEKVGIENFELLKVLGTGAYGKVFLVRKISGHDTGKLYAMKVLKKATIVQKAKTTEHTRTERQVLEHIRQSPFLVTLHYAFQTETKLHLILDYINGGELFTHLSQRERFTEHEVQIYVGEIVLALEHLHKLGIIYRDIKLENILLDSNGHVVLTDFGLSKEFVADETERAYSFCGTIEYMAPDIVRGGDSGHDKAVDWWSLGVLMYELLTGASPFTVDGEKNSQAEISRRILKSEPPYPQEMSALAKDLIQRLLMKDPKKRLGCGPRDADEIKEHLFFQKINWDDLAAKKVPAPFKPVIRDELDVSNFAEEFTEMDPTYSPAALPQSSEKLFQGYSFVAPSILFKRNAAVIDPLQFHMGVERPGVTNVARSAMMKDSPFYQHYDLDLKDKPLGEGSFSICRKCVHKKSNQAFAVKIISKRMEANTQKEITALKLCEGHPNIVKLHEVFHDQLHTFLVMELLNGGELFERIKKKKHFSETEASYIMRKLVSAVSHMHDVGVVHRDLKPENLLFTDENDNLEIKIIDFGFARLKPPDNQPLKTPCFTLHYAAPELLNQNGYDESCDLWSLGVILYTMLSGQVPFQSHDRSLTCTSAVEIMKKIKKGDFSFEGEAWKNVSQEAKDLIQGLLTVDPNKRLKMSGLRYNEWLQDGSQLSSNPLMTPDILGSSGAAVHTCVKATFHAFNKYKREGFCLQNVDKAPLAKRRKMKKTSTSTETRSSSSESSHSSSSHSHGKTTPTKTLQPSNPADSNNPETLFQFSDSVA
inactive: [1] -0.048 | [18] -0.073 | [3] 0.059 | [19] -0.182 | [4] 0.005 | [5] -0.116 | [6] 0.087 | [7] -0.071 | [8] 0.185 | [9] 0.193 | [10] -0.239 | [17] 0.009 | [11] 0.019 | [12] 0.072 | [13] 0.054 | [14] -0.005 | [15] 0.041 | [20] 0.104 | [16] 0.11

RYR1 (UniProt P21817)
inactive: [18] -0.038 | [2] 0.041 | [3] 0.07 | [19] -0.049 | [4] -0.053 | [5] 0.045 | [6] 0.03 | [7] 0.057 | [8] 0.091 | [9] 0.015 | [10] 0.097 | [17] 0.064 | [12] 0.16 | [13] -0.024 | [14] -0.087 | [20] 0.02

S100A6 (UniProt P06703)
active: [7] 0.715
inactive: [1] 0.036 | [18] 0.124 | [3] -0.027 | [19] 0.048 | [4] -0.094 | [5] 0.03 | [6] -0.139 | [8] -0.033 | [9] 0.084 | [10] -0.044 | [17] 0.018 | [11] -0.017 | [12] -0.126 | [13] -0.173 | [14] 0.023 | [20] -0.038

RECQL4 (UniProt O94761)
Chain of UniProt O94761 (O94761 whole entry, looked up): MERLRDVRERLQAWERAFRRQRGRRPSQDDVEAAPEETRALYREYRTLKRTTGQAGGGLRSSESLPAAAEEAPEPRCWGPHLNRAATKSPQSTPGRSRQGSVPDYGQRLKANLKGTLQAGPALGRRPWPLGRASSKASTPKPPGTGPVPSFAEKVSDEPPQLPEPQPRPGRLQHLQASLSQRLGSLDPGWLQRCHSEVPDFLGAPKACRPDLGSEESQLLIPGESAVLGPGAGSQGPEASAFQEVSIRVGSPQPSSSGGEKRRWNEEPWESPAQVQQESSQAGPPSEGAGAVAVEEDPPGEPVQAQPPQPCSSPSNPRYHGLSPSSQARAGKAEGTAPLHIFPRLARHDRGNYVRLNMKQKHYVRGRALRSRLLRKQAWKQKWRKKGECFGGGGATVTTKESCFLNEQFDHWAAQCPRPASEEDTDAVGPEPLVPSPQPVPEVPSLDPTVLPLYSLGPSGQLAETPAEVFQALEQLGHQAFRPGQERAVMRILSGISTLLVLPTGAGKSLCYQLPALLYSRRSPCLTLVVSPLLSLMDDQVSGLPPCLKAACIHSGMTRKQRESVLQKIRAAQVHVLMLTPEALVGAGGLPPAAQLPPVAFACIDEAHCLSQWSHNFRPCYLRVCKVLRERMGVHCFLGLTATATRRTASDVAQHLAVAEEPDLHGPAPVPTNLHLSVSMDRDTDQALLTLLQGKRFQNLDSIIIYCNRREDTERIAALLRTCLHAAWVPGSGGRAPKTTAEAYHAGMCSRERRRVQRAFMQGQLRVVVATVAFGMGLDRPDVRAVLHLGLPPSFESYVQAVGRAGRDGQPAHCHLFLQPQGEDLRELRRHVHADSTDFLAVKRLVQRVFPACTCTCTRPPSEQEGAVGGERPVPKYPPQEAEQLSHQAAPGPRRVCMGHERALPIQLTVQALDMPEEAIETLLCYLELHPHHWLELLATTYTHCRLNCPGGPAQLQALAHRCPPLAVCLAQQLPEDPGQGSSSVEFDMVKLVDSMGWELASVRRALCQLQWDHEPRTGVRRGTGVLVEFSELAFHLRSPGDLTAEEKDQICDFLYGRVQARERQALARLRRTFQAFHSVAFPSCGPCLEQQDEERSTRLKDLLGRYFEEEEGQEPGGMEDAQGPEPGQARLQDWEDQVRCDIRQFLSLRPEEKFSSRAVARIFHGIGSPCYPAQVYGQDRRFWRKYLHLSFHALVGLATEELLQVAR
inactive: [1] -0.019 | [2] 0.1 | [3] 0.054 | [4] 0.043 | [5] -0.254 | [6] -0.026 | [7] 0.043 | [8] -0.017 | [9] 0.042 | [10] -0.045 | [17] 0.104 | [11] 0.049 | [12] -0.02 | [13] 0.023 | [14] 0.056 | [15] 0.028 | [16] 0.065

RLIM (UniProt Q9NVW2)
inactive: [2] 0.065 | [8] -0.055

RXRA (UniProt P19793)
inactive: [18] -0.121 | [19] 0.026 | [4] -0.061 | [6] 0.13 | [7] -0.093 | [8] 0.013 | [9] -0.019 | [10] 0.138 | [17] -0.06 | [12] 0.072 | [15] -0.117 | [20] 0.018 | [16] 0.043
active: [5] -0.359

SELENOK (UniProt Q9Y6D0)
active: [6] 0.529
inactive: [1] -0.034 | [18] -0.004 | [2] -0.022 | [19] 0.062 | [5] -0.593 | [7] -0.021 | [9] -0.169 | [11] 0.123 | [12] -0.001 | [15] -0.018 | [20] -0.025 | [16] 0.006

RNASEH1 (UniProt O60930)
inactive: [5] -0.023 | [6] -0.002 | [9] 0.024

RMI2 (UniProt Q96E14)
Chain of UniProt Q96E14 (Q96E14 whole entry, looked up): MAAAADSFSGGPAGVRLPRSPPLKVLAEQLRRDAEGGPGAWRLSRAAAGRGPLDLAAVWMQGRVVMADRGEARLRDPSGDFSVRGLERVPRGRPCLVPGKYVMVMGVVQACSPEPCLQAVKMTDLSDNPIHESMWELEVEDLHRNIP
inactive: [1] 0.239 | [3] -0.109 | [4] -0.007 | [7] -0.008 | [8] -0.01 | [10] -0.146 | [17] -0.074 | [11] 0.265 | [12] 0.007 | [13] -0.054 | [14] -0.021

RNF17 (UniProt Q9BXT8)
Chain of UniProt Q9BXT8 (Q9BXT8 whole entry, looked up): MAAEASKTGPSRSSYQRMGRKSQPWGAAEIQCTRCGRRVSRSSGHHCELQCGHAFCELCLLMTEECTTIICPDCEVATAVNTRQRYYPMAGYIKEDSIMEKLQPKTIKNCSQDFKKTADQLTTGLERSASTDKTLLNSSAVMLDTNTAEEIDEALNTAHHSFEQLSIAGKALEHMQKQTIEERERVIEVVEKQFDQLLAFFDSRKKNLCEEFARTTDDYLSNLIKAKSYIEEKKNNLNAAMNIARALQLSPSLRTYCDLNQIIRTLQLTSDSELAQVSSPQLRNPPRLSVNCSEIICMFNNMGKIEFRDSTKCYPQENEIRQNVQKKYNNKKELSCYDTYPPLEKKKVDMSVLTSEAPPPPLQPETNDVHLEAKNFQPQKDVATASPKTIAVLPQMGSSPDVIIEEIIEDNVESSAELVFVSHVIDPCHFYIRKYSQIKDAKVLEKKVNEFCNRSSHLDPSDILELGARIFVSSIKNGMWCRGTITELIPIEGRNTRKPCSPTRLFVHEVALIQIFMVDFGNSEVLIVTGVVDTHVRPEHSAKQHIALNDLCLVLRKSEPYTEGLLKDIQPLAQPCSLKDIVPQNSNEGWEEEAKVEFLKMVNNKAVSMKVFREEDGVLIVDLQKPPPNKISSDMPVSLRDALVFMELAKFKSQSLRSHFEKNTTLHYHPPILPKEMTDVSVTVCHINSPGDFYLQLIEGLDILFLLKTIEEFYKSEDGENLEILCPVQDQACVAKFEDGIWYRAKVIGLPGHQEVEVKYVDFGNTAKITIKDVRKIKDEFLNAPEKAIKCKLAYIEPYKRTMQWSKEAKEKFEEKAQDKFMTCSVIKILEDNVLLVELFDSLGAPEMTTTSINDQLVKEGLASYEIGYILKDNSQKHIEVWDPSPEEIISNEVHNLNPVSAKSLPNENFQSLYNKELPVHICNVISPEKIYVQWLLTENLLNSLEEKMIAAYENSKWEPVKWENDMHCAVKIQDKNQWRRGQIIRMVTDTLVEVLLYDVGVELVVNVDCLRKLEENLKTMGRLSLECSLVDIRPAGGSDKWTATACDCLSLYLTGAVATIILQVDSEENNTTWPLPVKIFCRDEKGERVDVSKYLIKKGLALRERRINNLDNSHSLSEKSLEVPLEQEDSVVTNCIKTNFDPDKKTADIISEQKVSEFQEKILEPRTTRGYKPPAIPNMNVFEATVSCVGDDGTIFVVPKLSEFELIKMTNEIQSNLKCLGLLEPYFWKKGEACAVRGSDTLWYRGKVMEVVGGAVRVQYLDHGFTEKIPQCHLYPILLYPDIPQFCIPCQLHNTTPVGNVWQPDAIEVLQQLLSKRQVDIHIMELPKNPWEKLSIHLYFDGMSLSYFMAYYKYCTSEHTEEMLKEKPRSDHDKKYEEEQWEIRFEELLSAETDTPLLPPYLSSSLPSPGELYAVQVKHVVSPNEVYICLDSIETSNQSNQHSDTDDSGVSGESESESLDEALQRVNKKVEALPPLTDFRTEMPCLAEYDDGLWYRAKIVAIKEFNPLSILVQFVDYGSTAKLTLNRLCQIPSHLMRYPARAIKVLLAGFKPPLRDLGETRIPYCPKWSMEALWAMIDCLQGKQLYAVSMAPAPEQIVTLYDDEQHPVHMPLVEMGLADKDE
inactive: [18] 0.022 | [2] 0.133 | [3] 0.099 | [19] 0.066 | [4] -0.035 | [5] 0.113 | [6] -0.421 | [7] 0.257 | [8] 0.046 | [9] -0.006 | [10] 0.079 | [17] 0.096 | [12] -0.183 | [13] 0.061 | [14] -0.032 | [20] -0.057

RNPC3 (UniProt Q96LT9)
inactive: [18] -0.02 | [19] 0.019 | [4] -0.119 | [5] -0.009 | [6] -0.032 | [7] -0.022 | [8] -0.074 | [9] 0.012 | [10] -0.099 | [17] -0.047 | [12] 0.082 | [15] 0.118 | [20] 0.056 | [16] -0.08

SEMA4G isoform 2 (UniProt Q9NTN9)
inactive: [1] 0.042 | [3] -0.059 | [5] -0.072 | [6] 0.04 | [7] -0.227 | [8] 0.004 | [9] -0.116 | [17] 0.122 | [11] -0.047 | [12] 0.143 | [13] -0.193 | [14] 0.215

QSER1, A0A3B3IRW6
inactive: [1] -0.042 | [18] 0.045 | [3] -0.044 | [19] -0.028 | [4] 0.043 | [7] -0.036 | [8] -0.014 | [10] -0.122 | [17] 0.014 | [11] 0.019 | [12] -0.035 | [13] 0.059 | [14] 0.183 | [15] 0.025 | [20] -0.004 | [16] -0.021
